Screens deposited in PubChem by National Center for Advancing Translational Sciences (NCATS).
This is a sample that favours compounds with a hit; in the whole collection about 6.9% have one here.
Giardia killer = Small Molecules that selectively kill Giardia lamblia: qHTS; 340,000 tested, 0.15% active; Giardia lamblia trophozoite viability; AID 540267, 2011; activity change, % at 7.66 µM, hits read low; in the data active means activity change below about -80%; inconclusive means between about -30% and that limit;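 further: parasites exposed to compound for two days anaerobically before the ATP read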
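Giardia lamblia trophozoites (100 cells/well) were incubated with compounds for 48 h at 37 deg C under anaerobic conditions. Viability was read as ATP content by one-step luminescence after 15-30 min at room temperature.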
IL1B secr inh = qHTS for Inhibitors of Inflammasome Signaling: IL-1-beta AlphaLISA Primary Screen. THP-1 LPS/ATP IL-1B secretion, AlphaLISA, 16 h; stronger effect = lower value. activity change, % at 57.5 µM. 360,000 tested, 4.7% active; in the data active means activity change below about -50%; inconclusive means mostly about -30% to -49%
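THP-1 cells pretreated 1 hr with compounds (up to 57.5 uM final), then stimulated with LPS (250 ng/mL final) plus ATP (1.25 mM final); secreted IL-1B measured by AlphaLISA after 16 hr, decreased signal indicating inhibition.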
MCF10A rerep = A quantitative high throughput screen for small molecules that induce DNA re-replication in MCF 10a normal breast cells; 350,000 tested, 2.9% active; MCF 10A DNA re-replication, Hoechst nuclear intensity, 48 h; Potency, µM (series often up to 46.1 µM), most hits filed as activators; further: nearly all actives have a fitted effect of over 50% in size
Vif-A3F inh = qHTS for Inhibitors of Vif-A3F Interactions: qHTS. HeLa A3F-eYFP + Vif (tagged APOBEC3F with the HIV-1 protein that degrades it), YFP fluorescence increase. Potency, µM (top dose mostly 46.1 µM). 390,000 tested, 0.2% active; further: nearly all actives have a fitted effect of over 65% in size
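HeLa cells stably expressing A3F-eYFP plus Vif, plated and incubated overnight at 37 deg C, then exposed to compounds overnight at 37 deg C. Blocked degradation read as raised yellow fluorescence (Ex 488/Em 500-530).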
Vif-A3G inh = qHTS for Inhibitors of Vif-A3G Interactions: qHTS; HeLa A3G-eYFP + Vif (tagged APOBEC3G with the HIV-1 protein that degrades it), YFP fluorescence, overnight; 410,000 tested, 0.076% active; DNA dC->dU-editing enzyme APOBEC-3G (Homo sapiens), Q9HC16; Potency, µM (top dose mostly 46.1 µM), usual class: inhibitors; further: nearly all actives have a fitted effect of over 60% in size
Target sequence (Q9HC16 whole entry, looked up): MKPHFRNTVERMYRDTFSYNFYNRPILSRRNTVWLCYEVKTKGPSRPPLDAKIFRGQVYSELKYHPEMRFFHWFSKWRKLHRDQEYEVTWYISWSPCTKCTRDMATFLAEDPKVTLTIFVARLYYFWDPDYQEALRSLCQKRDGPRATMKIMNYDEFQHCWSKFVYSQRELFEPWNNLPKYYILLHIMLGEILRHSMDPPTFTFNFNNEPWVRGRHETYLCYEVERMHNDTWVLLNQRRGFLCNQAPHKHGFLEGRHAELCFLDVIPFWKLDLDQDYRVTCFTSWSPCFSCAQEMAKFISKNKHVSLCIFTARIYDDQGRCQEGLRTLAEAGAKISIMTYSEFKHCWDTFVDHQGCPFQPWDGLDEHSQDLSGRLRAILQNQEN
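HeLa cells stably expressing Vif and C-terminally eYFP-tagged A3G, seeded overnight at 37 deg C, then exposed to compound by pintool overnight at 37 deg C. Rise in yellow fluorescence (Ex 488/Em 500-530, Acumen) marks blocked Vif-driven A3G degradation.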
SW480 rerep = A quantitative high throughput screen for small molecules that induce DNA re-replication in SW480 colon adenocarcinoma cells; SW480 DNA re-replication, Hoechst DNA content imaging, 48 h; Potency, µM (series often up to 46.1 µM), hits mostly activators; 340,000 tested, 1.8% active; AID 624297, 2012; further: nearly all actives have a fitted effect of over 55% in size
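250 cells/well; 23 nL cpd via pin tool; 48 hr, 37 C, 5% CO2; Hoechst 40 min; imager read of total nuclear intensity, ex 405/em 500-530 nm.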
A number is an active result; i = inactive; ? = inconclusive; nt = no result shown. Unless noted, the call rests on the fitted dose curve; in most records, active means well fitted curve in the direction sought with a large enough effect; inconclusive means small, poorly fitted or top-dose-only effect, or another doubt; inactive means no such curve, though single readings can be large; an effect the other way counts as inactive or inconclusive.

SMILES | Giardia killer | IL1B secr inh | MCF10A rerep | Vif-A3F inh | Vif-A3G inh | SW480 rerep
CC(=O)c1cccc(Nc2nc(N3CCOCC3)nc(N3CCOCC3)n2)c1 | i | i | i | i | i | i
O=C(N/N=C/c1ccc(-c2cccc([N+](=O)[O-])c2)o1)[C@H]1C[C@@H]1c1ccccc1 | i | i | i | i | i | i
Cc1cc(NCc2ccccn2)nc2ccccc12 | i | i | i | i | i | i
Clc1ccc(CN2C3=NCCCN3c3ccccc32)cc1Cl | i | nt | 16µM | i | i | i
COc1cc(/C=N/Nc2cccc3cccnc23)cc(OC)c1O | i | ? | ? | i | ? | ?
CN1/C(=C\C=[N+](C)c2ccccc2)C(C)(C)c2ccccc21 | i | -95.0 | i | i | i | i
COc1cc(C2c3c(oc4ccc(F)cc4c3=O)C(=O)N2Cc2ccc3c(c2)OCO3)ccc1O (configuration not stated) | nt | nt | nt | i | i | nt
Cc1c(-c2nsc(NC(=O)c3cccs3)n2)nnn1-c1ccc(F)cc1 | nt | nt | nt | i | i | nt
CSc1ccc(CNC(=O)CCc2c(C)nn(-c3ccc(N4CCCC4)nn3)c2C)cc1 | nt | nt | nt | i | i | nt
O=C(CCNC(=O)c1ccc([N+](=O)[O-])cc1)Nc1ccccc1N1CCCC1 | i | i | i | i | i | i
COc1ccc(C2/C=C\CN(C(=O)CC(C)(C)C)C(C)C(=O)N2Cc2ccc(F)cc2)cc1 (configuration not stated) | i | nt | nt | nt | i | nt
O=C(Nc1nc2ccccc2n1CCN1CCOCC1)c1ccc(COc2ccccc2Br)o1 | i | -95.0 | ? | i | i | ?
Cc1nc(Nc2nc3c(c(=O)[nH]2)CCC3)nc2ccccc12 | i | -77 | ? | i | i | i
Cc1cc(/C=C\c2ccccc2)nc2ccccc12 | i | -52 | i | i | i | ?
CCCCCCOc1ccc(/C(C)=N/NC2=NCCN2)cc1[N+](=O)[O-] | i | -92 | ? | i | i | i
COc1ccc2oc(=O)c(-c3nc4ccccc4o3)cc2c1 | i | i | ? | 12.6µM | ? | i
CN1/C(=C/C=C(/C#N)C(N)=O)C(C)(C)c2ccccc21 | i | i | 5.01µM | i | ? | 6.31µM
CCC(=O)N/C(N)=N/c1nc(C)c2cc(OC)ccc2n1 | i | -66.0 | i | i | i | ?
C=CCn1c(=O)/c(=C/c2ccc(F)cc2)s/c1=C(\C#N)c1nnc2n1CCCCC2 | i | -67 | i | i | i | i
NS(=O)(=O)c1ccc(N2N=C(c3ccccc3)CC2c2ccc(F)cc2)cc1 (configuration not stated) | i | -61.2 | 20.6µM | i | i | 20.6µM
COc1cccc(C2=NOC(C(=O)NCc3ccccc3)C2)c1 (configuration not stated) | i | i | 1.6µM | i | ? | ?
O=C(O)c1ccccc1C(=O)NNc1ccc(Cl)cc1 | i | i | 4.61µM | i | i | i
CCCN1CCN(c2nnc(-n3cccc3C(=O)Nc3cc(Cl)ccc3C)s2)CC1 | nt | nt | nt | i | i | nt
CCOc1ncccc1C(=O)N1CCN(c2cc(Cl)ccc2C)CC1 | i | i | 15µM | i | i | 0.65µM
O=C(Nc1ccc2oc(-c3cc(Br)ccc3Cl)nc2c1)c1ccc2ccccc2c1 | nt | nt | nt | ? | i | nt
SMILES | Giardia killer | IL1B secr inh | MCF10A rerep | Vif-A3F inh | Vif-A3G inh | SW480 rerep
Cc1cc2nc3c(=O)[nH]c(=O)nc-3n(C[C@H](O)[C@H](O)[C@H](O)COP(=O)(O)OP(=O)(O)OC[C@H]3O[C@@H](n4cnc5c(N)ncnc54)[C@H](O)[C@@H]3O)c2cc1C | nt | nt | i | nt | nt | i
Cc1ccc(Cl)cc1Nc1nc(N2CCOCC2)nc(N2CCOCC2)n1 | i | -54 | i | i | i | ?
Cc1ccc(/C(N)=N/OC(=O)C23CC4CC(CC(C4)C2)C3)cc1 | i | i | 18µM | i | i | i
COc1ccccc1CNC(=O)C1CCN(S(=O)(=O)c2ccc3c(ccn3C)c2)CC1 | nt | nt | nt | i | i | nt
COc1cc(OC)c(NC(=O)C(Cc2ccccc2)NS(=O)(=O)c2cccc3nsnc23)cc1Cl (configuration not stated) | nt | nt | nt | i | i | nt
COC(=O)C1=C[C@@H](C(=O)OC)C2C3=C(C(=O)[C@]2(CC(C)C)NC(=O)c2ccccc2)[C@H](C)n2c(=O)n(C)c(=O)n2[C@@H]3C1 (some centres not stated) | i | nt | nt | nt | i | nt
CCOCCn1ccc2c(OCC(=O)NCc3ccc(F)cc3)cccc2c1=O | nt | nt | nt | i | i | nt
